{
  "source": "ChEMBL document CHEMBL3988442",
  "about": "“University of Dundee, Small-Polar-MMV Screening Library” (2021)",
  "data": [
    {"molecular_target": "AMP-activated protein kinase, AMPK (Homo sapiens) (UniProt P54646+O43741+P54619+Q9UGJ0+Q9Y478+Q13131+Q9UGI9)", "experiment": "AMP-dependent Kinase enzyme assay. An in vitro enzyme assay that detects ADP turnover that is directly proportional to AMPK activity. This uses naive AMPK that is activated during the assay with MK-8722", "assay_type": "functional", "design": "scale not given: direction of the effect not stated beside the values", "conditions": "30 µM", "units": {"Percent Effect": "%"}, "values": [
      {"smiles": "CC(=O)NCC(=O)N1CCCC(C(=O)c2ccc(C(C)(C)C)cc2)C1", "note": "(centres undefined)", "Percent Effect": 7.51},
      {"smiles": "COc1cccc(CN(C)Cc2[nH]c3ccccc3c2C)c1O", "Percent Effect": -44.5},
      {"smiles": "COCc1ccccc1C(=O)OCc1noc(C)n1", "Percent Effect": 6.88},
      {"smiles": "CC1CCCCN1C(=O)COc1nc(Cc2ccc(F)cc2)no1", "note": "(centres undefined)", "Percent Effect": 2.51},
      {"smiles": "CCc1nc(CN(C)C(=O)CSC)no1", "Percent Effect": 1.82},
      {"smiles": "COc1ccc(N2CCN(Cc3nc(CSC)no3)C(C)C2=O)cc1", "note": "(centres undefined)", "Percent Effect": 4.28},
      {"smiles": "Cc1nc2cc(C3CCOCC3)nn2c(NCC2COCCO2)c1C", "note": "(centres undefined)", "Percent Effect": 1.07},
      {"smiles": "OCCc1cc(C2CCCN2c2ncccn2)n[nH]1", "note": "(centres undefined)", "Percent Effect": 11.9},
      {"smiles": "CN1CC(C(=O)NCCc2ccc(Br)cc2F)CC1=O", "note": "(centres undefined)", "Percent Effect": 7.63},
      {"smiles": "CCN(Cc1ccc(N(C)C)cc1)S(=O)(=O)c1cc(Br)ccc1OC", "Percent Effect": -8.72},
      {"smiles": "Cc1ccccc1-c1noc(-c2ccc(NCC3COCCO3)nc2)n1", "note": "(centres undefined)", "Percent Effect": 6.52},
      {"smiles": "CN1CC(c2n[nH]c(=O)n2-c2cccc(Cl)c2)CC1=O", "note": "(centres undefined)", "Percent Effect": -12.1},
      {"smiles": "Cc1c(Br)cccc1CSc1nnc(CO)n1C", "Percent Effect": 4.59},
      {"smiles": "COc1cccc(S(=O)(=O)N2CCCCC2CCN2CCOCC2)c1", "note": "(centres undefined)", "Percent Effect": 39.4},
      {"smiles": "Cc1noc(-c2ccc(N(C)Cc3ccncn3)nc2)n1", "Percent Effect": 0.463},
      {"smiles": "Cc1ncc2c(n1)CN(Cc1nc(-c3ccsc3)oc1C)CC2", "Percent Effect": -40.6},
      {"smiles": "CCn1cnnc1CNS(=O)(=O)N1CCCC1c1ccc(C)o1", "note": "(centres undefined)", "Percent Effect": 0.967},
      {"smiles": "CC[C@@H](CO)NC(=O)c1cc(COc2ccc(OC)cc2Cl)[nH]n1", "Percent Effect": -0.681},
      {"smiles": "CC(CNC(=O)c1c[nH]nn1)Oc1ccc(Cl)cc1", "note": "(centres undefined)", "Percent Effect": 3.24},
      {"smiles": "O=C(CNc1ccc(OC2CCOC2)cc1)NCc1ccc(F)cc1", "note": "(centres undefined)", "Percent Effect": 18.1},
      {"smiles": "O=C(CCN1CCOCC1)Nc1cccc(CNCc2cccs2)c1", "Percent Effect": -8.77},
      {"smiles": "CC(C(=O)NCC(C)(C)c1ccc(Br)cc1)n1cncn1", "note": "(centres undefined)", "Percent Effect": 0.177},
      {"smiles": "CCN(CCOC)C(=O)c1cc(COc2ccc3c(c2)CCCC3)on1", "Percent Effect": 0.118},
      {"smiles": "Cc1cc(N2CCCC(N(C)C)C2)n2nccc2n1", "note": "(centres undefined)", "Percent Effect": 1.81},
      {"smiles": "Cn1cc(N2CCN(c3ccc(C#N)cc3F)CC2=O)cn1", "Percent Effect": 0.0438},
      {"smiles": "COCC(=O)NCCc1nc2cc(-c3ccc(OC)cc3)ncn2n1", "Percent Effect": 8.07},
      {"smiles": "CCOc1ccc(C(=O)NC2CC2)cc1C", "Percent Effect": 4.59},
      {"smiles": "CCCC1(CO)CCCN(C(=O)CNC(N)=O)C1", "note": "(centres undefined)", "Percent Effect": 8.45},
      {"smiles": "COc1cc(CNC(=O)COC2CCCCC2)ccc1O", "Percent Effect": -0.805},
      {"smiles": "CCNC(=O)CN1CCc2c(Br)ccc(F)c2C1", "Percent Effect": -1.06},
      {"smiles": "Cc1cc(C)c(C(=O)N(C)CCN(C)C(=O)OC(C)(C)C)[nH]1", "Percent Effect": -0.277},
      {"smiles": "Cc1nc(O)cc(C2(C)CCCNC2)n1", "note": "(centres undefined)", "Percent Effect": 19.4},
      {"smiles": "O=S(=O)(NC1CCN(CC(F)(F)F)C1)c1cc(F)cc(F)c1", "note": "(centres undefined)", "Percent Effect": 4.84},
      {"smiles": "COc1cc(COCC2CCN(Cc3cccnc3)CC2)cc(OC)c1", "Percent Effect": 1.38},
      {"smiles": "FC(F)(F)c1csc(N2CCN(Cc3ccccn3)CC2)n1", "Percent Effect": 7.24},
      {"smiles": "COCC(C)NC(=O)N1CCN(S(C)(=O)=O)CC1", "note": "(centres undefined)", "Percent Effect": 11.4},
      {"smiles": "CC1CCN(CC(=O)N(C)CCc2noc(C3CC3)n2)C1=O", "note": "(centres undefined)", "Percent Effect": -1.6},
      {"smiles": "CC1(c2ncc(CN(CC(=O)O)Cc3ccccc3)cn2)CCCCO1", "note": "(centres undefined)", "Percent Effect": 12.9},
      {"smiles": "CN1C(=O)[C@H]2CC[C@@H]1CN(C(=O)Nc1cccc3ccccc13)C2", "Percent Effect": -18.9}
    ]}
  ]
}
